# The full list was thinned out, with hits kept by preference.
# DAT uptake mod = changed hDAT dopamine uptake under cocaine IC80, either direction, primary screen, cocaine antagonist project, cell-based, LLC-PK1 hDAT, [14C]-dopamine uptake, MLSMR. B-score at 10 µM. Sodium-dependent dopamine transporter (Homo sapiens), Q01959. LLC-PK1 hDAT cells, [14C]-dopamine uptake with cocaine IC80; actives deviate in either direction. AID 449768, 2010. hit rate 1.3% among 110,000;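 active = Z score or B-score, a plate-position-corrected score, falls beyond the plate's 99.7% confidence bounds, in either direction; inactive = both scores lie inside the 99.7% bounds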;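 note: scored against the spread of the other compound wells on the same plate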
# Target sequence (Q01959 whole entry, looked up): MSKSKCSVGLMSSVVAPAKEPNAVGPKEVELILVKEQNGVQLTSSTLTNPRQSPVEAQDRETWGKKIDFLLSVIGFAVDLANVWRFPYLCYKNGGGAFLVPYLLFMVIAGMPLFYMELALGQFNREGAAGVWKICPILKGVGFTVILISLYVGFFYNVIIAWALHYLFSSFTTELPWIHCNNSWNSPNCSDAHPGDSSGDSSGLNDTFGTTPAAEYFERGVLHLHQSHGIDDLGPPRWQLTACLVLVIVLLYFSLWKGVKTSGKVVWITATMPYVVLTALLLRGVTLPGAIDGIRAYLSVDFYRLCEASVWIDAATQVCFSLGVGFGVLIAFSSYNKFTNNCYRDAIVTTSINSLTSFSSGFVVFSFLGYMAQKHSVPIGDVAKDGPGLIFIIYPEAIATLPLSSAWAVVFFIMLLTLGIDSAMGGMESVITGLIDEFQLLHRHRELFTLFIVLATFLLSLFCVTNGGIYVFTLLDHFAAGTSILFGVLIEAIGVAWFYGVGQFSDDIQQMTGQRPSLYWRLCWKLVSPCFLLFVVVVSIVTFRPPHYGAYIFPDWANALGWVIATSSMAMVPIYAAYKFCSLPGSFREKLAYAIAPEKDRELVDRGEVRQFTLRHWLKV
# D1 mod = D1 CRE-luciferase signal change, two-sided – cell-based, HEK293 D1, dopamine EC30, D1 allosteric modulator project, primary screen; dopamine EC30 potentiation; actives deviate in either direction; B-score at 10 µM; hit rate 5.9% among 58,000; AID 641, 2007;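 active = luminescence count or its row- and column-corrected plate score outside the 99.7% band of the plate's sample wells, on either side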
# BAP1 inh = inhibitors of BAP1 deubiquitinase, primary screen, biochemical, Ub-AMC fluorescence, kinetic; recombinant BAP1, Ub-AMC hydrolysis fluorescence kinetic; active compounds read low; calls only at 20 µM; hit rate 0.48% among 72,000; AID 436, 2006;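 active = activity remaining at or below 50% of control, provided the compound also passes the data quality filters; inactive = the rest, including low values that fail the filters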;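 note: 100% = DMSO wells rate and 0% = substrate alone blank rate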
# An asterisk follows results filed as active; i = inactive; x = no result shown; + = active, no number.
SMILES,DAT uptake mod,D1 mod,BAP1 inh
COc1ccc(OC)c(NC(=O)CN(c2ccc(C(C)C)cc2)S(=O)(=O)c2c(C)noc2C)c1,0.12,-0.039,i
CCOc1ccc(NC(=O)c2ccco2)cc1,-0.75,-4.8*,i
CCc1nnc(NC(=O)CSc2nnc3c4ccccc4n(C)c3n2)s1,0.61,2.4,i
O=C1C(N2CCOCC2)=C(n2nnc3ccccc32)C(=O)c2ccccc21,-3.9*,x,x
Nc1ncnc2c1ncn2[C@H]1C[C@H](O)[C@@H](CO)O1,-0.35,x,x
C=CCc1ccccc1OCC(O)CNC(C)C (stereo not drawn),-0.77,-1.6,i
Cn1c(=O)[nH]c(=O)c2c1[nH]c(=S)n2C,x,x,i
COc1cccc(C2NC(=O)NC(C)=C2C(=O)OCC(C)C)c1 (stereo not drawn),x,x,i
COc1cccc2cc(-c3nc4ccccc4[nH]3)c(=Nc3cccc(C#N)c3)oc12,x,x,i
O=C(O)c1ccc2c3c(ncnc13)-c1ccccc1C2=O,x,-0.34,i
CCOC(=O)CSc1nnc2n(C3CCCCC3)c(=O)c3c4c(sc3n12)CCCC4,0.11,x,i
CN1CCN(C(=O)c2ccc(CN3CCOCC3)cc2)CC1,-0.64,0.46,x
CCC(=O)N[C@@H]1CC(C(C)(C)NC(=O)CC)CC=C1C (stereo partly drawn),-9.9*,0.4,i
CC(CCN(C)C)OC(=O)c1ccc(C(C)c2ccccc2)o1 (stereo not drawn),-0.076,-3.2*,i
Cc1ccc(C)n1-n1c(C)nc2scc(-c3cccs3)c2c1=O,-0.35,1.9,i
O=C(/C=C/c1ccc(Cl)cc1Cl)NCc1ccncc1,2.3*,x,x
Cc1ccc(C2CC(C(F)(F)F)n3nc(C(N)=O)cc3N2)cc1 (stereo not drawn),x,x,i
Cc1nnc(NC(=O)c2ccc(-c3cccc(C(F)(F)F)c3)o2)s1,-0.49,x,x
CCCCCn1c(=O)[nH]c2cc(C(=O)NCCN3CCOCC3)ccc2c1=O,x,-0.0024,i
CN1CCN(c2ccc(NC(=O)COc3ccccc3Cl)cc2)CC1,0.33,-4.1*,i
Oc1cccc(-c2nc3ccccc3s2)c1,x,-8.7*,i
CCCCCCCC/C=C\CCCCCCCC(=O)NCCc1ccc(O)c(O)c1,x,x,+
C1=CC2CC1CC2CN1CCN(c2ccccc2)CC1 (stereo not drawn),-1.3,-4.6*,i
COc1ccc(-c2csc(NC(CO)c3nc4ccccc4n3Cc3ccc(C)cc3)n2)cc1 (stereo not drawn),0.0029,x,x
Cc1c(C(=O)NCc2ccc3c(c2)OCO3)oc2ccc(S(=O)(=O)N3CCCC3)cc12,0.58,x,x
SMILES,DAT uptake mod,D1 mod,BAP1 inh
Cc1ccc2cc(C(c3nnnn3C3CCCC3)N3CCN(c4ccc(F)cc4)CC3)c(=O)[nH]c2c1 (stereo not drawn),3.7*,-0.52,x
CC1(c2ccccc2)CC(C)(C)N(C(=O)CSC#N)c2ccccc21 (stereo not drawn),x,x,i
Cc1cc(C)cc(C(=O)N2CC(=O)Nc3ccccc32)c1,-3.3*,x,x
O=c1oc2ccccc2cc1-c1nc(-c2cccs2)cs1,-0.89,x,x
CCOC(=O)C1=C(C)NC2=C(C(=O)CC(C)(C)C2)C1c1ccc(OC)c(OC)c1OC (stereo not drawn),x,x,i
O=c1c2ccccc2sc2nc(C3CCCCC3)n(Cc3ccco3)c(=O)c12,x,3.3,i
CC(=O)Nc1cccc(OCC(O)Cn2c(C)nc3ccccc32)c1 (stereo not drawn),-0.39,x,x
Fc1ccc(C(c2nnnn2Cc2cccs2)N2CCN(c3ccccc3)CC2)cc1 (stereo not drawn),2.2*,x,x
CC1(C)Cc2nc3sc4c(=O)n(CC(=O)NCc5ccccc5)cnc4c3cc2CO1,-2.9*,x,x
CC(C)c1ccccc1NC(=O)c1cc2ccccc2oc1=O,x,x,i
N=c1oc2ccccc2cc1C(N)=S,x,x,i
COc1ccccc1-c1c(C(F)(F)F)oc2cc(OC(=O)c3ccco3)ccc2c1=O,x,x,i
CC1Sc2ccccc2N(CC(=O)N(C(C)C)C(C)C)C1=O (stereo not drawn),-1.1,x,x
CC1=C(C(=O)OCCc2ccccc2)C(c2cccc([N+](=O)[O-])c2)C2=C(CC(c3ccccc3)CC2=O)N1 (stereo not drawn),x,x,i
Fc1ccc(C2=Nn3c(nnc3-c3n[nH]c4c3CCC4)SC2)cc1,1.1,-3*,i
COc1cc2nc3c4ccccc4n(CCC(C)C)c3nc2cc1OC,x,x,i
CC1CCCCN1CCNC(=O)CN1C(=O)COc2ccccc21 (stereo not drawn),0.29,-3.5*,i
Cc1ccc2nc(Nc3ncc4c(n3)CCCC4=O)nc(C)c2c1,x,-0.37,i
Cc1cc(C(=O)CN2C(=O)c3ccccc3S2(=O)=O)c(C)n1CC1CCCO1 (stereo not drawn),0.63,-5.7*,i
